In the supplement of paper PMC10127200 one finds Euclidean distance data, which are given here for 40 compounds.

Molecules are shown by their SMILES. Where a name gives a salt, the structure may show the parent alone.

One assay relates to HEPG2. Briefly: Euclidean distance of Cell Painting phenotypic profile (signed KS, 77 features) to DMSO centroid (dimensionless distance); 5 or 10 uM (library dependent); higher = stronger phenotypic change vs DMSO (phenoactivity). The settings on record: 48 h. An outline of the steps:
(§1)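 Phenoactivity is computed as Euclidean distance to the median vehicle profile. The profiles, drawn from 77 Harmony features scored as signed Kolmogorov-Smirnov statistics versus same-plate vehicle wells, were corrected for plate position, correlation-weighted and replicate-averaged at the top dose. Stained cells were imaged confocally at 20X (9 fields/well) after 48 h with library compounds at 10 or 5 uM, 0.1% DMSO final, in five cancer lines and a healthy fibroblast line.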
`O=C(OC[C@H]1O[C@@H](OC(=O)c2cc(O)c(O)c(OC(=O)c3cc(O)c(O)c(O)c3)c2)[C@H](OC(=O)c2cc(O)c(O)c(OC(=O)c3cc(O)c(O)c(O)c3)c2)[C@@H](OC(=O)c2cc(O)c(O)c(OC(=O)c3cc(O)c(O)c(O)c3)c2)[C@@H]1OC(=O)c1cc(O)c(O)c(OC(=O)c2cc(O)c(O)c(O)c2)c1)c1cc(O)c(O)c(OC(=O)c2cc(O)c(O)c(O)c2)c1` [Tannic acid] showed an Euclidean distance of 1.43.

`NC1CCN(c2nc3c(cc2F)c(=O)c(C(=O)O)cn3-c2ccc(F)cc2F)C1` (configuration not stated) [Tosufloxacin p-Toluenesulfonate Hydrate] yielded an Euclidean distance of 0.47.

Turning to `O=c1cc(N2CCOCC2)oc2c(-c3cccc4c3sc3ccccc34)cccc12`, the Euclidean distance was determined as 2.73.

Turning to `CC(C)Oc1ccc2c(=O)c(-c3ccccc3)coc2c1` [Ipriflavone (Osteofix)], the Euclidean distance came out at 0.723.

In the case of `CNCCC(Oc1ccc(C(F)(F)F)cc1)c1ccccc1` (configuration not stated) [Fluoxetine HCl], the Euclidean distance came to 1.35.

On to `FC(F)(F)c1ccc(CNc2ccc(Cc3c[nH]c4ncc(Cl)cc34)cn2)cn1` [Pexidartinib (PLX3397)], for which the Euclidean distance was 2.18.

In the case of `Cc1ccc([C@@H]2O[C@H](CO)[C@@H](O)[C@H](O)[C@H]2O)cc1Cc1ccc(-c2ccc(F)cc2)s1` [Canagliflozin hemihydrate], the Euclidean distance was 1.06.

On to `CC1(C)CCC[C@]2(C)[C@H]3CC(=O)O[C@]3(C)CC[C@@H]12` [Sclareolide], for which the Euclidean distance was 1.58.

Take `Cc1ccc2c(Cl)cc(Cl)c(O)c2n1` [Chlorquinaldol]: the Euclidean distance was determined as 2.09.

As for `COc1ccc(CN2CCN(C(c3ccc(F)cc3)c3ccc(F)cc3)CC2)c(OC)c1OC` [Lomerizine 2HCl], the Euclidean distance amounted to 1.13.

Compound `C#Cc1cccc(Nc2ncnc3cc(OCCOC)c(OCCOC)cc23)c1` [Erlotinib] came in with an Euclidean distance of 0.991.

Turning to `Oc1c2ccccc2c2c3c(cccc13)N=N2`, the Euclidean distance stood at 1.13.

The compound `CC[C@@H]1/C=C(\C)C[C@H](C)C[C@H](OC)[C@H]2O[C@@](O)(C(=O)C(=O)N3CCCC[C@H]3C(=O)O[C@H](/C(C)=C/[C@@H]3CC[C@@H](O)[C@H](OC)C3)[C@H](C)[C@@H](O)CC1=O)[C@H](C)C[C@@H]2OC` [Ascomycin (FK520)] registered an Euclidean distance of 0.58.

`CC(C)(C(=O)O)c1ccc(C(O)CCCN2CCC(C(O)(c3ccccc3)c3ccccc3)CC2)cc1` (configuration not stated) [Fexofenadine HCl]: the Euclidean distance worked out at 0.305.

The compound `CCC(=O)NS(=O)(=O)c1ccc(-c2c(-c3ccccc3)noc2C)cc1` [Parecoxib] returned an Euclidean distance of 0.593.

In the case of `Cn1cc(-c2ccc3c(c2)ncn3-c2cc(NS(=O)(=O)C3CC3)cc(-c3ccc(F)cc3F)c2)cn1`, the Euclidean distance was determined as 1.6.

In turn, `COC(=O)/C=C/C(=O)OCCN1C(=O)CCC1=O` [Diroximel Fumarete] had an Euclidean distance of 0.611.

As to `N=C(N)N` [Guanidine HCl], the Euclidean distance was 0.512.

Regarding `O=C(O)c1ccccc1O` [Salicylic acid], the Euclidean distance amounted to 0.308.

In turn, `CCCC(CCC)C(=O)O` [Divalproex Sodium] came in with an Euclidean distance of 0.404.

Consider `C[C@@H](O)[C@H]1C(=O)N2C(C(=O)O)=C(S[C@@H]3CN[C@H](C(=O)N(C)C)C3)[C@H](C)[C@H]12` [Meropenem Trihydrate], for which the Euclidean distance was 1.01.

As for `Cc1ccc(C(=O)N(CCCN)[C@@H](c2nc3cc(Cl)ccc3c(=O)n2Cc2ccccc2)C(C)C)cc1`, the Euclidean distance worked out at 3.84.

For the compound `CC(=O)Nc1cccc2c1c(Sc1ccc(Cl)cc1)c(C)n2CC(=O)O`, the Euclidean distance was 0.51.

For `C=CC1=C(C(=O)O)N2C(=O)[C@@H](NC(=O)/C(=N\O)c3csc(N)n3)[C@H]2SC1` [Cefdinir], the Euclidean distance was found to be 1.17.

The compound `Cc1cc(-c2ncc(CC(=O)Nc3ccc(-c4cnccn4)cn3)cc2C)ccn1` showed an Euclidean distance of 0.741.

Regarding `CC1=C(CC(=O)O)c2cc(F)ccc2/C1=C\c1ccc([S+](C)[O-])cc1` (configuration not stated) [Sulindac], the Euclidean distance was determined as 1.5.

`Cc1ccc(C(=O)Nc2ccc(CN3CCN(C)CC3)c(C(F)(F)F)c2)cc1C#Cc1cnc2cccnn12` gave an Euclidean distance of 4.93.

For `CN1C(=O)[C@@H](NC(=O)c2n[nH]c(Cc3ccccc3)n2)COc2ccccc21`, the Euclidean distance came out at 0.727.

In turn, `CN(C)CCN(Cc1ccc(Cl)cc1)c1ccccn1` [Chloropyramine hydrochloride] showed an Euclidean distance of 0.594.

In the case of `CCCN(CCC)C(=O)C1=Cc2ccc(-c3ccc(C(=O)N4CCCC4)cc3)cc2N=C(N)C1` [Motolimod (VTX-2337)], the Euclidean distance is 2.18.

Another assay deals with OVCAR4. The assay is described as above. The settings on record: 48 h. An outline of the steps:
as §1
In turn, `Cc1cccc(-c2[nH]c(C(C)(C)C)nc2-c2ccc3c(c2)OCO3)n1` yielded an Euclidean distance of 1.62.

Compound `CCOC(=O)CC(=O)N1CCSC1COc1ccccc1OC` (configuration not stated) [Moguisteine] gave an Euclidean distance of 1.01.

As to `CCNC(=O)[C@@H]1CCCN1C(=O)[C@H](CCCNC(=N)N)NC(=O)[C@H](CC(C)C)NC(=O)[C@@H](CC(C)C)NC(=O)[C@H](Cc1ccc(O)cc1)NC(=O)[C@H](CO)NC(=O)[C@H](Cc1c[nH]c2ccccc12)NC(=O)[C@H](Cc1c[nH]cn1)NC(=O)[C@@H]1CCC(=O)N1` [Leuprorelin Acetate], the Euclidean distance is 0.958.

As to `C=C[C@]1(C)C[C@@H](OC(=O)CS[C@@H]2C[C@H]3CC[C@@H](C2)N3C)[C@]2(C)[C@H](C)CC[C@]3(CCC(=O)[C@H]32)[C@@H](C)[C@@H]1O` [Retapamulin], the Euclidean distance was determined as 1.59.

With `CN(C)N(C)C(=O)[C@@]1(Cc2ccccc2)CCCN(C(=O)[C@@H](Cc2c[nH]c3ccccc23)NC(=O)C(C)(C)N)C1` [Anamorelin], the Euclidean distance was 0.802.

Regarding `Cn1cc(-c2cnn3c(N)c(Br)c([C@@H]4CCCNC4)nc23)cn1`, the Euclidean distance was 2.36.

`CCCC(CCC)C(N)=O` [Valpromide] registered an Euclidean distance of 1.44.

`COc1ccc(C2CC(=O)c3c(O)cc(OC4OC(COC5OC(C)C(O)C(O)C5O)C(O)C(O)C4O)cc3O2)cc1OC` (configuration not stated) [Methyl-Hesperidin] showed an Euclidean distance of 1.25.

Regarding `CC1(C)S[C@@H]2[C@H](NC(=O)[C@H](N)c3ccccc3)C(=O)N2[C@H]1C(=O)OCOC(=O)[C@@H]1N2C(=O)C[C@H]2S(=O)(=O)C1(C)C` [Sultamicillin], the Euclidean distance worked out at 1.28.

`O=c1[nH]c(=O)n([C@H]2C[C@H](O)[C@@H](CO)O2)cc1I` [Idoxuridine] returned an Euclidean distance of 1.42.

In turn, `O=C(OC[C@H]1O[C@@H](OC(=O)c2cc(O)c(O)c(OC(=O)c3cc(O)c(O)c(O)c3)c2)[C@H](OC(=O)c2cc(O)c(O)c(OC(=O)c3cc(O)c(O)c(O)c3)c2)[C@@H](OC(=O)c2cc(O)c(O)c(OC(=O)c3cc(O)c(O)c(O)c3)c2)[C@@H]1OC(=O)c1cc(O)c(O)c(OC(=O)c2cc(O)c(O)c(O)c2)c1)c1cc(O)c(O)c(OC(=O)c2cc(O)c(O)c(O)c2)c1` [Tannic acid] registered an Euclidean distance of 1.05.

`NC1CCN(c2nc3c(cc2F)c(=O)c(C(=O)O)cn3-c2ccc(F)cc2F)C1` (configuration not stated) [Tosufloxacin p-Toluenesulfonate Hydrate] had an Euclidean distance of 1.3.

`O=c1cc(N2CCOCC2)oc2c(-c3cccc4c3sc3ccccc34)cccc12` displayed an Euclidean distance of 1.93.

Consider `CC(C)Oc1ccc2c(=O)c(-c3ccccc3)coc2c1` [Ipriflavone (Osteofix)], for which the Euclidean distance came out at 2.28.

In turn, `CNCCC(Oc1ccc(C(F)(F)F)cc1)c1ccccc1` (configuration not stated) [Fluoxetine HCl] had an Euclidean distance of 1.71.

Consider `FC(F)(F)c1ccc(CNc2ccc(Cc3c[nH]c4ncc(Cl)cc34)cn2)cn1` [Pexidartinib (PLX3397)], for which the Euclidean distance was found to be 1.

For the compound `Cc1ccc([C@@H]2O[C@H](CO)[C@@H](O)[C@H](O)[C@H]2O)cc1Cc1ccc(-c2ccc(F)cc2)s1` [Canagliflozin hemihydrate], the Euclidean distance worked out at 1.37.

The compound `CC1(C)CCC[C@]2(C)[C@H]3CC(=O)O[C@]3(C)CC[C@@H]12` [Sclareolide] came in with an Euclidean distance of 1.36.

For the compound `Cc1ccc2c(Cl)cc(Cl)c(O)c2n1` [Chlorquinaldol], the Euclidean distance was 2.94.

In turn, `COc1ccc(CN2CCN(C(c3ccc(F)cc3)c3ccc(F)cc3)CC2)c(OC)c1OC` [Lomerizine 2HCl] came in with an Euclidean distance of 1.72.

`C#Cc1cccc(Nc2ncnc3cc(OCCOC)c(OCCOC)cc23)c1` [Erlotinib] showed an Euclidean distance of 1.87.

In the case of `Oc1c2ccccc2c2c3c(cccc13)N=N2`, the Euclidean distance stood at 0.655.

The compound `CC[C@@H]1/C=C(\C)C[C@H](C)C[C@H](OC)[C@H]2O[C@@](O)(C(=O)C(=O)N3CCCC[C@H]3C(=O)O[C@H](/C(C)=C/[C@@H]3CC[C@@H](O)[C@H](OC)C3)[C@H](C)[C@@H](O)CC1=O)[C@H](C)C[C@@H]2OC` [Ascomycin (FK520)] registered an Euclidean distance of 0.799.

The compound `CC(C)(C(=O)O)c1ccc(C(O)CCCN2CCC(C(O)(c3ccccc3)c3ccccc3)CC2)cc1` (configuration not stated) [Fexofenadine HCl] showed an Euclidean distance of 1.91.

For `CCC(=O)NS(=O)(=O)c1ccc(-c2c(-c3ccccc3)noc2C)cc1` [Parecoxib], the Euclidean distance came to 0.719.

Regarding `Cn1cc(-c2ccc3c(c2)ncn3-c2cc(NS(=O)(=O)C3CC3)cc(-c3ccc(F)cc3F)c2)cn1`, the Euclidean distance came to 2.75.

`COC(=O)/C=C/C(=O)OCCN1C(=O)CCC1=O` [Diroximel Fumarete] registered an Euclidean distance of 0.814.

On to `N=C(N)N` [Guanidine HCl], for which the Euclidean distance came to 0.648.

As for `O=C(O)c1ccccc1O` [Salicylic acid], the Euclidean distance is 1.08.

`CCCC(CCC)C(=O)O` [Divalproex Sodium]: the Euclidean distance was determined as 0.812.

For `C[C@@H](O)[C@H]1C(=O)N2C(C(=O)O)=C(S[C@@H]3CN[C@H](C(=O)N(C)C)C3)[C@H](C)[C@H]12` [Meropenem Trihydrate], the Euclidean distance stood at 0.913.

With `Cc1ccc(C(=O)N(CCCN)[C@@H](c2nc3cc(Cl)ccc3c(=O)n2Cc2ccccc2)C(C)C)cc1`, the Euclidean distance was 3.78.

Compound `CC(=O)Nc1cccc2c1c(Sc1ccc(Cl)cc1)c(C)n2CC(=O)O` yielded an Euclidean distance of 0.868.

`C=CC1=C(C(=O)O)N2C(=O)[C@@H](NC(=O)/C(=N\O)c3csc(N)n3)[C@H]2SC1` [Cefdinir] showed an Euclidean distance of 0.686.

The compound `Cc1cc(-c2ncc(CC(=O)Nc3ccc(-c4cnccn4)cn3)cc2C)ccn1` came in with an Euclidean distance of 0.931.

As to `CC1=C(CC(=O)O)c2cc(F)ccc2/C1=C\c1ccc([S+](C)[O-])cc1` (configuration not stated) [Sulindac], the Euclidean distance is 1.26.

`Cc1ccc(C(=O)Nc2ccc(CN3CCN(C)CC3)c(C(F)(F)F)c2)cc1C#Cc1cnc2cccnn12` came in with an Euclidean distance of 4.29.
